Entries with a potency or affinity are not part of this list. Records with an inconclusive call do not appear. A number with no mark means an inactive call.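 The calls were made as follows: active = fluorescent signal drops by 40% or more, counted as a hit; inconclusive = no clear call, values can overlap the other calls; inactive = the rest, including any activity in the opposite direction.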
Assay: blockers of FN fibrillogenesis by fibroblasts – AH1F cells, Alexa488-FN fluorescence, cherry-picks, dose response (AID 1035475);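 also: AH1F fibroblasts incorporating labeled fibronectin into their extracellular matrix; 0% = neutral control wells and -100% = wells without labeled fibronectin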
Conditions: Alexa488-fibronectin deposition fluorescence, overnight; series mostly up to 35 µM; activity change, negative = inhibition: at the top concentration

Structure (SMILES) | activity change, negative = inhibition
CO[C@H]1CN(C)C(=O)c2ccc(NC(=O)c3ccc(-c4ccccc4)cc3)cc2OC[C@H](C)NC[C@@H]1C | 10.2%
CN1c2ccc(-c3ccccc3)cc2[C@H]2[C@H](CCN2C(=O)CN2CCOCC2)[C@H]1CO | 34.4%
COCC(=O)Nc1ccc2c(c1)C(=O)N(C)[C@@H]1CC[C@H](CC(=O)NCc3ccccc3Cl)O[C@@H]1CO2 | 47.3%
CCCCOc1ccc(C(C)NC(=O)C2CCCN(S(=O)(=O)CCC)C2)cc1 (stereo not given) | 4.21%
CCOc1ccccc1NC(=O)c1c(NC(=O)CCC(=O)O)sc2c1CCCCC2 | -7.79%
C[C@@H]1CN([C@H](C)CO)C(=O)c2cc(-c3ccccc3)cnc2O[C@H]1CN(C)Cc1ccccc1 | 24.2%
C[C@H](O)C#Cc1ccc2c(c1)O[C@H](CN(C)C)[C@H](C)CN([C@@H](C)CO)S2(=O)=O | 28%
CN(C)C(=O)c1ccc(-c2ccc3c(c2)[C@H]2[C@H](CCN2C(=O)c2ccc(F)cc2)[C@H](CO)N3C)cc1 | 29.3%
O=C(CCNS(=O)(=O)c1cccc2nonc12)NC1CCCc2ccccc21 (stereo not given) | -21.1%
O=S(=O)(c1ccccc1F)N1CC[C@@H]2[C@H]1c1cc(-c3cccc(F)c3)ccc1N[C@@H]2CO | 30.4%
C[C@@H]1CN([C@H](C)CO)C(=O)c2cc(-c3ccccc3)cnc2O[C@@H]1CN(C)C(=O)c1cccc(F)c1 | 46%
S=C(NCC1CCCO1)Nc1ccc(Cl)cc1Cl (stereo not given) | -11%
CCOC(=O)C1=C(C)Nc2nc3ccccc3n2C1c1ccncc1 (stereo not given) | 0.713%
COC(=O)C[C@@H]1CC[C@H]2[C@H](COc3ccc(NC(=O)Cc4cccs4)cc3C(=O)N2C)O1 | -0.769% [at 30 µM]
CO[C@H]1CN(C)C(=O)c2cc(NC(=O)Nc3cc(Cl)cc(Cl)c3)ccc2OC[C@H](C)NC[C@H]1C | 9.38%
C[C@H](O)C#Cc1ccc2c(c1)O[C@H](CN(C)C)[C@@H](C)CN([C@@H](C)CO)S2(=O)=O | 31.3%
CO[C@H]1CN(C)C(=O)c2cc(NC(=O)Nc3ccc(Cl)c(Cl)c3)ccc2OC[C@@H](C)NC[C@@H]1C | 13.7%
CCC(C)(C)NC(=O)C(OC(=O)c1ccco1)c1ccccc1OC (stereo not given) | 11.6%

Structure (SMILES) | activity change, negative = inhibition
COCC(=O)Nc1ccc2c(c1)C(=O)N(C)[C@@H]1CC[C@@H](CC(=O)NCc3ccccc3Cl)O[C@H]1CO2 | 16.5% [at 30 µM]
CN1c2ccc(-c3ccccc3)cc2[C@@H]2[C@@H](CCN2C(=O)CN2CCOCC2)[C@@H]1CO | 24.1% [at 30 µM]
COC(=O)c1cn(CC(=O)NCc2ccco2)c2ccccc12 | 0.383%
CO[C@H]1CN(C)C(=O)c2cc(NC(=O)Nc3cc(Cl)cc(Cl)c3)ccc2OC[C@@H](C)NC[C@@H]1C | 9.01%
Cc1ccc(S(=O)(=O)N2CC[C@@H]3[C@H](CO)Nc4ccc(-c5cccc(C(=O)N(C)C)c5)cc4[C@@H]32)cc1 | -8.78%
O=C(Nc1ccccc1F)N1C[C@@H]2[C@H](c3ccccc31)[C@H](CO)N2C(=O)C1CCOCC1 | 33.8%
CN(C)C(=O)c1ccc(-c2ccc3c(c2)[C@@H]2[C@@H](CCN2C(=O)c2ccc(F)cc2)[C@@H](CO)N3C)cc1 | 24%
C[C@H](O)C#Cc1ccc2c(c1)O[C@@H](CN(C)C)[C@H](C)CN([C@@H](C)CO)S2(=O)=O | 32.9%
CO[C@H]1CN(C)C(=O)c2cc(NC(C)=O)ccc2OC[C@@H](C)N(C(=O)CN2CCOCC2)C[C@H]1C | 43.6%
C[C@H]1CN([C@@H](C)CO)C(=O)c2cccc(NC(=O)Nc3ccc(C(F)(F)F)cc3)c2O[C@H]1CN(C)C(=O)Nc1cccc2ccccc12 | -1.4%
COCC(=O)Nc1ccc2c(c1)C(=O)N(C)[C@H]1CC[C@@H](CC(=O)NCc3ccccc3Cl)O[C@@H]1CO2 | 40.5%
COCC(=O)Nc1ccc2c(c1)C(=O)N(C)[C@@H]1CC[C@@H](CC(=O)NCc3ccccc3Cl)O[C@@H]1CO2 | 40%
Cc1ccc(S(=O)(=O)N2CC[C@@H]3[C@@H](CO)Nc4ccc(-c5cccc(C(=O)N(C)C)c5)cc4[C@@H]32)cc1 | 15.5%
C[C@H]1CN([C@@H](C)CO)C(=O)c2cc(-c3ccccc3)cnc2O[C@H]1CN(C)C(=O)c1cccc(F)c1 | 20.6%
CO[C@H]1CN(C)C(=O)c2ccc(NC(=O)c3ccc(-c4ccccc4)cc3)cc2OC[C@@H](C)NC[C@H]1C | 12.2%
Cc1ccc(S(=O)(=O)N2CC3(C)CN(S(=O)(=O)c4ccc(C)cc4)CC(C)(C2)C3=O)cc1 | 6.47%
C[C@@H]1CN([C@@H](C)CO)C(=O)c2cc(-c3ccccc3)cnc2O[C@@H]1CN(C)Cc1ccccc1 | 15.3%

Reference: PubChem BioAssay AID1035475 (Broad Institute, 2014)
